The results in this text go back to PubChem BioAssay (EPA / NIEHS).

Test [1] is described as follows: TOX21_p53_BLA_p2_viability: Viability Assessment in the Tox21 HCT-116 p53 Agonism Beta-lactamase Assay, Phase 2 (AID 2283591).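 Further: compound exposure lasted 16 h at 37 °C; actives lower the ATP signal meaning cytotoxicity.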 The method, boiled down:
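HCT-116 p53-bla cells (4000/well) rested 5 h at 37C, then received compounds in DMSO (217-fold dilution) for 16 h at 37C, 5% CO2. After the CCF4 read, CellTiter-Glo was added; ATP luminescence was read after 30 min at room temperature.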

The target in test [2] is Cellular tumor antigen p53 (Homo sapiens) (UniProt P04637). In words: TOX21_p53_BLA_p2_ratio: Tox21 HCT-116 p53 Agonism Beta-lactamase Assay, Ratio, Phase 2 (AID 2283592). A digest of the protocol:
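Cleaved-to-uncleaved substrate ratio (460 vs 530 nm) measured in HCT116 cells with an inducible beta-lactamase reporter linked to p53 activity. Compounds incubated 16 h at 37C before 2 h room-temperature CCF4-AM loading.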

The nature of test [3]: TOX21_p53_BLA_p3_viability: Viability Assessment in the Tox21 HCT-116 p53 Agonism Beta-lactamase Assay, Phase 3 (AID 2283593).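 Further: cells exposed to compound for 16 h before reading.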 A digest of the protocol:
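HCT-116 cells (4000/well) rested 5 h at 37C, then got DMSO compounds by pin tool (217-fold dilution) for 16 h at 37C, 5% CO2. After the bla read, CellTiter-Glo was added and luminescence read at 30 min, room temperature.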

Test [4] addresses Cellular tumor antigen p53 (Homo sapiens) (UniProt P04637). In words: TOX21_p53_BLA_p3_ratio: Tox21 HCT-116 p53 Agonism Beta-lactamase Assay, Ratio, Phase 3 (AID 2283596). The method, boiled down:
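Cells were seeded at 4000/well, rested 5 h at 37C, then dosed with DMSO compound solutions (217-fold dilution) for 16 h. CCF4-AM substrate was loaded for 2 h at room temperature, and the 460/530 nm emission ratio was fitted for gain of signal versus DMSO.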

Test [5] is described as follows: TOX21_p53_BLA_p4_viability: Viability Assessment in the Tox21 HCT-116 p53 Agonism Beta-lactamase Assay, Phase 4 (AID 2283597).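 Further: hits lower the luminescence signal meaning cytotoxicity.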 A digest of the protocol:
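Viability is taken as cellular ATP: after 16 h compound exposure of HCT116 cells and a 2 h room-temperature CCF4-AM substrate step, CellTiter-Glo reagent is added and luminescence is measured 30 min later.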

Test [6] has as its target Cellular tumor antigen p53 (Homo sapiens) (UniProt P04637). In words: TOX21_p53_BLA_p5_ratio: Tox21 HCT-116 p53 Agonism Beta-lactamase Assay, Ratio, Phase 5 (AID 2283599). A digest of the protocol: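 HCT-116 cells carrying a p53-inducible beta-lactamase reporter were seeded at 4000 cells/well and dosed after 5 h with compound in DMSO (217-fold dilution). After 16 h at 37C, CCF4-AM substrate was added for 2 h, and the 460/530 nm emission ratio was scored as gain-of-signal versus DMSO.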

A short description of test [7]: TOX21_p53_BLA_p5_viability: Viability Assessment in the Tox21 HCT-116 p53 Agonism Beta-lactamase Assay, Phase 5 (AID 2283600). A digest of the protocol: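 Viability is taken from cellular ATP content, measured by luciferase luminescence in the same wells after the beta-lactamase ratio read. Cells are seeded at 4000 per well and exposed to DMSO-dissolved compounds, diluted 217-fold, for 16 h.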

Test [8] deals with Cellular tumor antigen p53 (Homo sapiens) (UniProt P04637). The test can be described thus: TOX21_p53_BLA_p4_ratio: Tox21 HCT-116 p53 Agonism Beta-lactamase Assay, Ratio, Phase 4 (AID 2283601). The method, boiled down: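 HCT116 cells carrying an inducible beta-lactamase reporter were plated at 4000 cells/well, rested 5 h, then exposed to compounds in DMSO (217-fold dilution) for 16 h at 37C. CCF4-AM substrate was loaded 2 h at room temperature; 460/530 nm emission ratio scored gain-of-signal versus DMSO.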

Results filed as inconclusive are left out. The source made the active and inactive calls. How the source made its calls: active means hit-call score of the fitted dose curve at least 0.9, where 1 is the maximum; inconclusive means response in the unintended direction; inactive means score below 0.9.

Cellular tumor antigen p53 (Homo sapiens), sequence (P04637 whole entry, looked up): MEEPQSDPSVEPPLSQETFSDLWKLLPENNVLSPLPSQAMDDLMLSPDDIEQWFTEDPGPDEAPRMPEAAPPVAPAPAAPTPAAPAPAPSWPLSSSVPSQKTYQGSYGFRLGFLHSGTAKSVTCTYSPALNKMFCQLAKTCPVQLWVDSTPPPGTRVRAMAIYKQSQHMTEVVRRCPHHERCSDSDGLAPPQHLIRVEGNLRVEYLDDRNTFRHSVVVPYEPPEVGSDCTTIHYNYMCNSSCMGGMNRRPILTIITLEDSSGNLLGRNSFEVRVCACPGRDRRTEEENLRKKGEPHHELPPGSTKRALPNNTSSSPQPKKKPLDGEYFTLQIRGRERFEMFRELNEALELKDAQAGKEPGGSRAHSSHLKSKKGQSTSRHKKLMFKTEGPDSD

With `NC(=O)C(c1ccccc1)(c1ccccc1)[C@@H]1CCN(CCc2ccc3c(c2)CCO3)C1`, the call in test [1], in test [2], in test [3], in test [4], in test [5] and in test [6] was inactive. Also, the call in test [7] and in test [8] was inactive.

Usually AC50 stands for the midpoint of the concentration-response curve, whichever way the signal moves. As to `O=C1NCN(c2ccccc2)C12CCN(CCCC(c1ccc(F)cc1)c1ccc(F)cc1)CC2`, the AC50 in test [1] is 37.3 µM (active); in test [2], 39.1 µM (active); in test [3], 35.9 µM (active); in test [4] it was 42.2 µM (active); in test [5], 23 µM (active); in test [6], 45 µM (active). Besides, the AC50 was 35.1 µM (active) in test [7] and 26.7 µM (active) in test [8].

Consider `O=C(Oc1cccc2cccnc12)c1ccccc1`, for which the result in test [1], in test [2], in test [3], in test [4], in test [5] and in test [6] was inactive. Moreover, the result in test [7] and in test [8] was inactive.

Take `CC(C)COC(=O)COc1cc(Cl)c(Cl)cc1Cl`: the compound was called inactive in test [1], in test [2], in test [3], in test [4], in test [5] and in test [6]. For the same compound, the call in test [7] and in test [8] was inactive.

With `O=c1cccccc1O`, the compound was classed as inactive in test [1], in test [2], in test [3], in test [4], in test [5] and in test [6]. The outcome in test [7] and in test [8] was inactive.

On to `[O-][N+](=Nc1ccccc1)c1ccccc1`, for which the compound was called inactive in test [1], in test [2], in test [3], in test [4], in test [5] and in test [6]. In addition, the compound was called inactive in test [7] and in test [8].

In the case of `COc1ccccc1N1CCN(CC(O)COc2cccc3ccccc23)CC1` (stereo not drawn), the call in test [1], in test [2], in test [3], in test [4], in test [6] and in test [7] was inactive. The result in test [8] was inactive. In addition, the AC50 in test [5] was 23 µM (active).

For the compound `CCCCCCCCCCCCCC[n+]1ccc(C)cc1`, the call in test [1], in test [3], in test [5], in test [6], in test [7] and in test [8] was inactive. Further, the AC50 in test [2] was 20.1 µM (active); in test [4], 27.5 µM (active).

For `O=C1C(=O)c2ccccc2C(O)=C1C1CCC(c2ccc(Cl)cc2)CC1` (stereo not drawn), the call in test [1], in test [3], in test [5], in test [7] and in test [8] was inactive. Further, the AC50 in test [2] is 10.3 µM (active); in test [4], 1.61 µM (active); in test [6], 10.3 µM (active).

On to `Nc1cc(S(=O)(=O)O)cc2cc(S(=O)(=O)O)cc(O)c12`, for which the outcome in test [1], in test [2], in test [3], in test [4], in test [5] and in test [6] was inactive. For the same compound, the compound was called inactive in test [7] and in test [8].

Consider `O=C1c2ccccc2C(=O)C1c1ccc2ccccc2n1`, for which the compound was called inactive in test [1], in test [2], in test [3], in test [4], in test [5] and in test [6]. Moreover, the result in test [7] and in test [8] was inactive.

As for `CO[C@H]1/C=C/O[C@@]2(C)Oc3c(C)c(O)c4c(O)c(c(/C=N/N5CCN(C6CCCC6)CC5)c(O)c4c3C2=O)NC(=O)/C(C)=C\C=C\[C@H](C)[C@H](O)[C@@H](C)[C@@H](O)[C@@H](C)[C@H](OC(C)=O)[C@@H]1C`, the AC50 in test [1] was 33.8 µM (active); in test [2], 43.8 µM (active); in test [3] it was 35.3 µM (active); in test [4], 42.8 µM (active); in test [5], 37.2 µM (active); in test [6], 43.2 µM (active). In addition, the AC50 in test [7] was 42.8 µM (active); in test [8], 36.8 µM (active).

Consider `OCC(O)[C@@H](O)[C@H](O)[C@H](O)CO[C@H]1O[C@H](CO)[C@@H](O)[C@H](O)[C@H]1O` (stereo partly drawn), for which the outcome in test [1], in test [2], in test [3], in test [4], in test [5] and in test [6] was inactive. Further, the outcome in test [7] and in test [8] was inactive.

Take `CC(C)(C#N)Nc1nc(Cl)nc(NC2CC2)n1`: the call in test [1], in test [2], in test [3], in test [4], in test [5] and in test [6] was inactive. Moreover, the call in test [7] and in test [8] was inactive.

As to `Cc1ccc2c(Cl)cc(Cl)c(O)c2n1`, the AC50 in test [1] is 7.81 µM (active); in test [3], 12.2 µM (active); in test [5], 13.7 µM (active); in test [6], 25.9 µM (active); in test [8] it was 33.1 µM (active). In addition, the result in test [2], in test [4] and in test [7] was inactive.

On to `CC(C)C[C@H](NC(=O)CNC(=O)[C@H](Cc1ccc(O)cc1)NC(=O)[C@H](CO)NC(=O)[C@H](Cc1c[nH]c2ccccc12)NC(=O)[C@H](Cc1cnc[nH]1)NC(=O)[C@@H]1CCC(=O)N1)C(=O)N[C@@H](CCCN=C(N)N)C(=O)N1CCC[C@H]1C(=O)NCC(N)=O` (stereo in doubt), for which the result in test [1], in test [2], in test [3], in test [4], in test [5] and in test [6] was inactive. For the same compound, the call in test [7] and in test [8] was inactive.

Take `CCCCCCCCCCCCCCCCCCNC(=O)OC1CCN(C(=O)OC[C@H](COC(=O)N(Cc2cccc[n+]2CC)C(=O)c2ccccc2OC)OC)CC1`: the outcome in test [1], in test [2], in test [3], in test [4] and in test [7] was inactive. The AC50 was 30.2 µM (active) in test [5], 35.7 µM (active) in test [6] and 38.4 µM (active) in test [8].

For the compound `COc1cccc2c1C(=O)c1c(O)c3c(c(O)c1C2=O)C[C@@](O)(C(=O)CO)C[C@@H]3O[C@H]1C[C@H](N)[C@H](O[C@@H]2CCCCO2)[C@H](C)O1`, the AC50 in test [1] was 7.4 µM (active); in test [2], 6.79 µM (active); in test [3], 7.5 µM (active); in test [4] it was 7.49 µM (active); in test [5], 7.64 µM (active); in test [6], 7.29 µM (active). For the same compound, in test [8], the AC50 was 7.58 µM (active). Moreover, the outcome in test [7] was inactive.

As to `CN(C)CCCN1c2ccccc2Sc2ccc(C(F)(F)F)cc21`, the compound was called inactive in test [1], in test [2], in test [3], in test [6] and in test [7]. Besides, the AC50 was 11.1 µM (active) in test [4], 36.2 µM (active) in test [5] and 10.1 µM (active) in test [8].

`CCCCNc1cc(C(=O)O)cc(S(N)(=O)=O)c1Oc1ccccc1`: the call in test [1], in test [2], in test [3], in test [4], in test [5] and in test [6] was inactive. For the same compound, the result in test [7] and in test [8] was inactive.

For the compound `C=CC[C@@H]1/C=C(\C)C[C@H](C)C[C@H](OC)[C@H]2O[C@@](O)(C(=O)C(=O)N3CCCC[C@H]3C(=O)O[C@H](/C(C)=C/[C@@H]3CC[C@@H](O)[C@H](OC)C3)[C@H](C)[C@@H](O)CC1=O)[C@H](C)C[C@@H]2OC`, the AC50 in test [1] was 36.5 µM (active); in test [5] it was 35.9 µM (active); in test [6], 36.8 µM (active); in test [7], 40.5 µM (active). Besides, the outcome in test [2], in test [3], in test [4] and in test [8] was inactive.
